# Test results published in ChEMBL document CHEMBL3433997, “St. Jude Leishmania screening dataset” (2016).
# Target: Hexose transporter 1 (Plasmodium falciparum) (UniProt O97467)
# Assay: ST_JUDE_LEISH: Cytotoxicity at 2uM final concentration against transgenic Leishmania Mexicana promastigotes LmPfHT that are glucose transport deficient and complemented with the Plasmodium falciparum hexose transporter. Activity is measured by DNA content using SYBR green in vitro
# Format: functional
row,SMILES,inhibition
1,COc1cc2nc(NCCc3ccccc3)nc(N(C)Cc3ccccc3)c2cc1OC,5.4%
2,CC(C)(C)c1cc(C(=O)N2CCN(c3ncccc3C(F)(F)F)CC2)n(Cc2ccccc2)n1,6.48%
3,COC(=O)c1ccc(OCC(O)CO)cc1O (configuration not stated),2.14%
4,Cc1cc(=NN=CC=Cc2ccccc2)c2ccccc2[nH]1,2.74%
5,Cc1cccc2nc(-c3ccc(-c4cccc(CN5CCN(c6ccncc6)CC5)c4)cc3)[nH]c12,25.8%
6,FC(F)(F)c1cccc(Nc2nc(-n3ccnc3)nc(-n3ccnc3)n2)c1,0.62%
7,CS(=O)(=O)c1ccc2nc(NC(=O)c3csnn3)sc2c1,3.89%
8,COc1ccc(CNCc2ccc(-c3ccc(-c4nc5cc(F)ccc5[nH]4)cc3)cc2)cc1,5.38%
9,COc1ccc2nccc([C@@H](O)CN3CCC(NCc4nc5ccccc5[nH]4)CC3)c2c1,-0.18%
10,Nc1nc(O)c2cc(CN(C=O)c3ccc(C(=O)N[C@@H](CCC(=O)O)C(=O)O)cc3)ccc2n1,4.17%
11,COc1cc2nc(C)nc(Nc3ccc(Oc4ccccc4)cc3)c2cc1OC,2.09%
12,CCCCCn1c(Sc2ccc(C#N)c([N+](=O)[O-])c2)nnc1-c1cc(OC)cc(OC)c1,10.4%
13,CC(=O)Nc1cccc(/C=C/C(=O)N2CCC(N3CCCCC3)CC2)c1,1.03%
14,COc1cccc2c(C)cc(NCc3ccc(Cl)cc3)nc12,4.71%
15,CC(C)[C@H](NCC(=O)c1ccccc1)C(=O)O,0.65%
16,CN(C)c1ccc(-c2cscc2C(=O)NC2CCCN(Cc3cccnc3)C2)cc1 (configuration not stated),-0.27%
17,Cc1ccccc1C1CCN(C2CCC(NC(=O)c3cc4cc(Cl)ccc4o3)CC2)CC1 (configuration not stated),1.17%
